“And” between values parts separate entries of the source, which are not always exact repeats. Equal values may be shown once. In all, about 430,000 compounds went through this assay and about 2,600 (0.6%) were called active. Cut-off read from the data, not from the text of the source: active = inhibition mostly above about 37% (no sharp cut-off); inactive = mostly below about 20%. What follows is part of a selection rich in actives, with near analogues and random picks from the rest.
These compounds were tested on PriA–SSB C-terminal tail interaction (Klebsiella pneumoniae) (assay: blocks PriA binding to SSB C-terminal tail, primary screen, biochemical, AlphaScreen (AID 1272365;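 note: plate controls were negative control peptide for no effect and reference peptide for full effect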)). Conditions: AlphaScreen SSBct-PriA binding, biotinylated peptide; at 33 µM, stronger effect = higher value.

SMILES | inhibition
O=C(Cc1cc(-c2ccc3c(c2)OCO3)on1)Nc1ccc(OC(F)(F)F)cc1 | 1% (inactive)
CC(=O)NC(Cc1ccccc1)C(=O)NC1CCN(c2ncccc2[N+](=O)[O-])CC1 (centres undefined) | -3.58% (inactive)
COC(=O)c1sccc1S(=O)(=O)N1C2CCCC1COC2 | -5% (inactive)
CCOC(=O)c1c(NC(=O)CSc2nnc(Cc3csc(N)n3)n2C)sc(C)c1C | -7% (inactive) and 53.5% (active)
O=C(NCc1cccs1)NCc1cccnc1-c1ccsc1 | -6% (inactive)
CCOC(=O)c1sc(NC(=O)CSc2nnc(CNC(=O)c3ccc(Cl)cc3Cl)n2C)c(C(=O)OCC)c1C | 5% (inactive) and -12% (inactive)
CCC(C)c1ccccc1N1CC(C(=O)N2CCN(S(=O)(=O)c3ccc(F)cc3)CC2)CC1=O (centres undefined) | 44% (active)
COc1ccc(-c2cc(C3CCN(c4ncccc4[N+](=O)[O-])CC3)[nH]n2)cc1 | 47.3% (active)
O=C(NCCn1ccnc1-c1ncccn1)NCc1cccs1 | 71% (active)
COc1ccc(N2CCN(c3ccc([N+](=O)[O-])nc3)CC2)cc1 | 3.99% (inactive)
Cc1cc(=O)[nH]c(-n2ncc(C(=O)Nc3ccc(OC(F)(F)F)cc3)c2C)n1 | -10% (inactive)
CC(C)C(=NNC(=O)Nc1ccccc1)c1ccccc1 | -2.11% (inactive)
O=C(C1CC(=O)N(c2ccc(F)cc2)C1)N1CCN(c2ccccc2)CC1 (centres undefined) | -4.67% (inactive)
COC(=O)c1ccc(NC(=O)C2CCCN(c3ccc(-c4ccc(F)cc4)nn3)C2)cc1 (centres undefined) | -17% (inactive)
O=[N+]([O-])c1ccccc1NCc1ccccc1Cl | -2.79% (inactive)
COCCCNC(=O)C(=O)Nc1ccc(Cl)cn1 | -18% (inactive)
Cc1noc(CNC(=O)NCc2cccs2)n1 | -6% (inactive)
Cc1cc(C)c(S(=O)(=O)NCCC(=O)NCc2cccnc2)cc1N(C)S(C)(=O)=O | -9% (inactive)
CC(C)C(=NNc1ccccc1[N+](=O)[O-])c1ccccc1 | 64.3% (active)
CCOC(=O)c1sc(=NC(=O)CCCSc2ccc(OC)cc2)n(C)c1C | 2% (inactive)
CCOC(=O)c1c(NC(=O)CSc2nnc(CN3CCOCC3)n2C)sc2c1CCCC2 | -3.23% (inactive)
Cc1ccc(CN2CC(C(=O)N3CCN(S(=O)(=O)c4ccccc4)CC3)CC2=O)cc1 (centres undefined) | -17.9% (inactive)
CC(=O)[C@@H](C(=O)N(C)C)n1cnc2c(cnn2-c2cccc(Cl)c2)c1=O | -12% (inactive)
COCCn1c(SCc2nc(-c3ccc(F)cc3)no2)nc2ccsc2c1=O | -36% (inactive)
